Data as given in PubChem BioAssay (NCI).
About 83,000 compounds went through this panel and 20% of them were active in at least one assay; those are over-represented in the sample as a whole.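 Single-dose data. Exposure time 48 hours. Values below 10 considered active.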 Values without a mark were called inactive. Activity calls are given as the source filed them.

Key:
Assay in all cases: NCI-60 one-dose screen, 48 h (100 = growth as untreated, 0 = no growth, -100 = all killed)
Settings in all cases: 10 µM unless noted
[1] = tested on: NCI-H23 lung
[2] = tested on: NCI-H226 lung
[3] = tested on: NCI-H322M lung
[4] = tested on: HOP-62 NSCLC
[5] = tested on: NCI-H460 lung
[6] = tested on: HOP-92 NSCLC
[7] = tested on: NCI-H522 lung
[8] = tested on: A549/ATCC NSCLC
[9] = tested on: 786-0 renal
[10] = tested on: COLO 205 colon
[11] = tested on: DU-145 prostate
[12] = tested on: K-562 leukemia
[13] = tested on: MALME-3M melanoma
[14] = tested on: MDA-MB-231 breast
[15] = tested on: RXF 393 renal
[16] = tested on: SF-268 CNS
[17] = tested on: SF-295 CNS
[18] = tested on: SF-539 CNS
[19] = tested on: UACC-257 melanoma
[20] = tested on: M14 melanoma

Structure (SMILES) | growth [1] | growth [2] | growth [3] [%] | growth [4] | growth [5] | growth [6] | growth [7] | growth [8] | growth [9] | growth [10] | growth [11] | growth [12] | growth [13] | growth [14] | growth [15] | growth [16] | growth [17] | growth [18] | growth [19] | growth [20]
CCN(CC)c1ccc2nc3ccc(N=Nc4ccc(N(C)C)cc4)cc3[n+](-c3ccccc3)c2c1 | -64.9% (active) | -36.9% (active) | 25.2 | -87.9% (active) | -66.4% (active) | -14.6% (active) | -44.9% (active) | 3.32% (active) | -56.8% (active) | -89.9% (active) | -98% (active) | -4.96% (active) | -54.1% (active) | -46.4% (active) | -87.8% (active) | 9.77% (active) | -82.2% (active) | -69.2% (active) | -52.5% (active) | -75% (active)
CCCCCC#CC(=O)O | 109% | 107% | 98.7 | 98.2% | 110% | 83.6% | 90.6% | 97% | 99% | 107% | 132% | 103% | 99.9% | 110% | 125% | 110% | 103% | 103% | 104% | 120%
O=C(CCl)Nc1ccccc1SCc1cc(Cl)cc2c1OCOC2 | 82.7% | 82.8% | 89.7 | 100% | 105% | -6.11% (active) | -74.8% (active) | 96.5% | 99.6% | 95.7% | 101% | 32.1% | -69.1% (active) | 88.6% | 77.1% | 93.8% | 94% | 93.5% | 101% | 69.8%
COc1ccc(C(=O)/C(=N/Nc2ccccc2)c2ccc(OC)cc2)cc1 | 89% | 94.2% | 103 | 102% | 94.1% | 82.1% | 79.3% | 85.4% | 94.2% | 99.9% | 115% | 92.8% | 109% | 82.7% | 92.4% | 101% | 101% | 95.9% | 111% | 102%
Cc1cc(CO)c(O)c(CO)c1 | 121% | 115% | 98.7 | 107% | 107% | 96.4% | 84.4% | 103% | 107% | 114% | 115% | 87.3% | 104% | 108% | 112% | 105% | 109% | 110% | 95.8% | 97.6%
Oc1ccc(N=Cc2ccc(OCc3ccccc3)cc2)cc1 | 95.5% | 102% | 93.8 | 109% | 104% | 97.5% | 90.8% | 112% | 99.4% | 103% | 108% | 120% | 93.5% | 92.5% | 99.2% | 103% | 92% | 105% | 118% | 104%
CCC(=O)C1C(=O)c2ccccc2C1=O | 101% | 104% | 102 | 99% | 115% | 85.8% | 86.6% | 113% | 107% | 122% | 113% | 63.7% | 96.8% | 89.8% | 120% | 101% | 96.9% | 106% | 110% | 111%
O=C(O)CCCCCNC(=O)OCc1ccccc1 | 102% | 105% | 95.1 | 101% | 101% | 92.3% | 107% | 100% | 102% | 99% | 98% | 124% | 97.2% | 102% | 119% | 100% | 99.8% | 97.5% | 112% | 92.7%
Oc1cccc(CNC2CCCCC2)c1 | 107% | 102% | 129 | 111% | 116% | 97.5% | 90.4% | 101% | 102% | 120% | 119% | 101% | 129% | 102% | 114% | 103% | 120% | 106% | 119% | 99.9%
COc1cccc2c1Cc1ccccc1-2 | 94.9% | 94.4% | 114 | 113% | 110% | 106% | 103% | 107% | 110% | 109% | 106% | 94.4% | 117% | 93.6% | 97.9% | 99.8% | 103% | 107% | 102% | 102%
CC(C)C1CCC(C)C(O)C1 (stereo not given) | 110% | 102% | 105 | 95.3% | 108% | 102% | 92.8% | 88.7% | 105% | 111% | 106% | 103% | 109% | 93.9% | 108% | 100% | 100% | 100% | 85.6% | 101%
CCN1CCCC(N2c3ccccc3Sc3ccccc32)C1 (stereo not given) | 103% | 113% | 86 | 104% | 104% | 74% | 94.9% | 103% | 87.7% | 96.6% | 94.1% | 91.8% | 92.1% | 76.5% | 104% | 103% | 107% | 103% | 104% | 99.8%
OCC1OC(n2ccc3c2ncn2ncnc32)C(O)C1O (stereo not given) | 35.8% | 25.1% | 38.4 | 37.3% | 26.5% | -0.422% (active) | 82.7% | 50.6% | 31.9% | 35% | 16.9% | 18.4% | 83.7% | 40.9% | 38.3% | 47.4% | 43.7% | 34.3% | 97.7% | 51.3%
ClCC(Cl)[C@@H]1CC2C=CC1C2 (stereo not given in full) | 102% | 91.7% | 108 | 109% | 113% | 99.7% | 99.6% | 89.1% | 94.4% | 127% | 113% | 105% | 102% | 96.8% | 105% | 108% | 91.3% | 110% | 105% | 112%
CCCCNC(=O)c1ccc(OCC)cc1 | 101% | 96% | 102 | 101% | 103% | 93.1% | 95.6% | 98.6% | 98.3% | 106% | 108% | 112% | 101% | 108% | 109% | 106% | 106% | 104% | 102% | 99.7%
